PubChem BioAssay AID1159580 (chemical genetic matrix, 2015)
In all, about 5,500 compounds went through this assay and about 2,000 (36%) were called active. Inconclusive results (about 18%) are left out. No stated cut-off is given here; in the data, active means normalized growth mostly below about 0.91 (no sharp cut-off); inconclusive means no clear call, values can overlap the other calls; inactive means mostly above about 0.92. This is one part of the list.

Assay: chemical genetic growth profiling, strain panel (AID 1159580);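 further: tested at 20 µM; growth read once vehicle control cultures reached saturation at 30 °C; 1 = growth at the plate median or of vehicle wells; lower values mean less growth of the strain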
Settings: growth OD

Measured: normalized growth

CN[C@@H]1[C@H](O)[C@H](NC)[C@H]2O[C@@]3(O)C(=O)C[C@@H](C)O[C@H]3O[C@@H]2[C@H]1O
inactive: S. cerevisiae deletion strains, locus YJR075W, strain HOC1, active compounds read low 1.01 | S. cerevisiae deletion strains, locus YKL009W, strain mrt4, active compounds read low 1.02 | S. cerevisiae deletion strains, locus YKL068W, active compounds read low 1.01 | S. cerevisiae deletion strains, locus YKL085W, strain MDH1 (second series), active compounds read low 1.01 | S. cerevisiae deletion strains, locus YKL085W, strain MDH1, active compounds read low 1.01 | S. cerevisiae deletion strains, locus YKL160W, strain elf1, active compounds read low 1.01 | S. cerevisiae deletion strains, locus YKL190W, strain CNB1, active compounds read low 1 | S. cerevisiae deletion strains, locus YKR001C, strain vps1, active compounds read low 1.02 | S. cerevisiae deletion strains, locus YKR026C, strain gcn3, active compounds read low 1.01 | S. cerevisiae deletion strains, locus YKR091W, strain srl3, active compounds read low 1 | S. cerevisiae deletion strains, locus YLL001W, strain dnm1, active compounds read low 1.02 | S. cerevisiae deletion strains, locus YLL026W, active compounds read low 1 | S. cerevisiae deletion strains, locus YLL041C, strain sdh2, active compounds read low 0.999 | S. cerevisiae deletion strains, locus YLR027C, strain aat2, active compounds read low 1.01 | S. cerevisiae deletion strains, locus YLR039C, strain RIC1, active compounds read low 1.05 | S. cerevisiae deletion strains, locus YLR058C, strain SHM2, active compounds read low 1.01 | S. cerevisiae deletion strains, locus YLR102C, strain apc9, active compounds read low 1.02 | S. cerevisiae deletion strains, locus YLR113W, strain HOG1, active compounds read low 0.967 | S. cerevisiae deletion strains, locus YLR221C, strain rsa3, active compounds read low 0.981 | S. cerevisiae deletion strains, locus YLR258W, strain gsy2, active compounds read low 0.999 | S. cerevisiae deletion strains, locus YLR262C, strain YPT6 (second series), active compounds read low 1.05 | S. cerevisiae deletion strains, locus YLR262C, strain YPT6, active compounds read low 1.06 | S. cerevisiae deletion strains, locus YLR268W, strain sec22, active compounds read low 1.04 | S. cerevisiae deletion strains, locus YLR320W, strain mms22, active compounds read low 0.974 | S. cerevisiae deletion strains, locus YLR330W, strain CHS5, active compounds read low 1.01 | S. cerevisiae deletion strains, locus YLR342W, strain FKS1 (second series), active compounds read low 1 | S. cerevisiae deletion strains, locus YLR342W, strain FKS1, active compounds read low 1.02 | S. cerevisiae deletion strains, locus YLR357W, strain rsc2, active compounds read low 1 | S. cerevisiae deletion strains, locus YLR370C, strain arc18, active compounds read low 0.995 | S. cerevisiae deletion strains, locus YLR371W, strain rom2, active compounds read low 1.02 | S. cerevisiae deletion strains, locus YLR384C, strain iki3, active compounds read low 1.01 | S. cerevisiae deletion strains, locus YLR418C, strain cdc73, active compounds read low 1.03 | S. cerevisiae deletion strains, locus YML016C, strain PPZ1, active compounds read low 1.01 | S. cerevisiae deletion strains, locus YML032C, strain rad52, active compounds read low 1.04 | S. cerevisiae deletion strains, locus YML120C, strain ndi1, active compounds read low 1 | S. cerevisiae deletion strains, locus YML124C, strain tub3, active compounds read low 1.02 | S. cerevisiae deletion strains, locus YMR058W, strain fet3, active compounds read low 1.01 | S. cerevisiae deletion strains, locus YMR078C, strain ctf18, active compounds read low 1.02 | S. cerevisiae deletion strains, locus YMR125W, strain sto1, active compounds read low 0.99 | S. cerevisiae deletion strains, locus YMR129W, active compounds read low 0.999 | S. cerevisiae deletion strains, locus YMR205C, strain PFK2, active compounds read low 1 | S. cerevisiae deletion strains, locus YMR223W, strain ubp8, active compounds read low 1.01 | S. cerevisiae deletion strains, locus YMR231W, strain pep5, active compounds read low 1 | S. cerevisiae deletion strains, locus YMR263W, strain SAP30, active compounds read low 1.01 | S. cerevisiae deletion strains, locus YMR307W, strain GAS1, active compounds read low 1.03 | S. cerevisiae deletion strains, locus YNL067W, strain RPL9B, active compounds read low 1.02 | S. cerevisiae deletion strains, locus YNL071W, strain lat1, active compounds read low 0.996 | S. cerevisiae deletion strains, locus YNL128W, strain TEP1, active compounds read low 1.02 | S. cerevisiae deletion strains, locus YNL153C, strain GIM3, active compounds read low 1 | S. cerevisiae deletion strains, locus YNL183C, strain NPR1, active compounds read low 0.94 | S. cerevisiae deletion strains, locus YNL209W, strain ssb2, active compounds read low 0.999 | S. cerevisiae deletion strains, locus YNL233W, strain BNI4, active compounds read low 1.02 | S. cerevisiae deletion strains, locus YNL248C, strain rpa49, active compounds read low 0.954 | S. cerevisiae deletion strains, locus YNL250W, strain rad50, active compounds read low 1.02 | S. cerevisiae deletion strains, locus YNL271C, strain bni1, active compounds read low 1.01 | S. cerevisiae deletion strains, locus YNL298W, strain CLA4, active compounds read low 1.03 | S. cerevisiae deletion strains, locus YNL307C, strain MCK1, active compounds read low 1.03 | S. cerevisiae deletion strains, locus YNL322C, strain KRE1 (second series), active compounds read low 1 | S. cerevisiae deletion strains, locus YNL322C, strain KRE1, active compounds read low 1.01 | S. cerevisiae deletion strains, locus YNR049C, strain mso1, active compounds read low 1.01 | S. cerevisiae deletion strains, locus YNR052C, strain pop2, active compounds read low 1.02 | S. cerevisiae deletion strains, locus YOL006C, strain TOP1, active compounds read low 1.08 | S. cerevisiae deletion strains, locus YOL012C, strain htz1 0.978 | S. cerevisiae deletion strains, locus YOL147C, strain pex11, active compounds read low 1.02 | S. cerevisiae deletion strains, locus YOR001W, strain rrp6, active compounds read low 1.02 | S. cerevisiae deletion strains, locus YOR061W, strain CKA2, active compounds read low 1.02 | S. cerevisiae deletion strains, locus YOR069W, strain VPS5, active compounds read low 1.01 | S. cerevisiae deletion strains, locus YOR070C, strain gyp1, active compounds read low 1 | S. cerevisiae deletion strains, locus YOR080W, strain dia2, active compounds read low 1.01 | S. cerevisiae deletion strains, locus YOR083W, strain WHI5, active compounds read low 0.982 | S. cerevisiae deletion strains, locus YOR106W, strain vam3, active compounds read low 1.02 | S. cerevisiae deletion strains, locus YOR136W, strain idh2, active compounds read low 1.02 | S. cerevisiae deletion strains, locus YOR144C, strain elg1, active compounds read low 1.02 | S. cerevisiae deletion strains, locus YOR184W, strain ser1, active compounds read low 1.03 | S. cerevisiae deletion strains, locus YOR231W, strain MKK1, active compounds read low 0.953 | S. cerevisiae deletion strains, locus YOR265W, strain rbl2, active compounds read low 1.01 | S. cerevisiae deletion strains, locus YOR270C, strain vph1, active compounds read low 1.01 | S. cerevisiae deletion strains, locus YOR290C, strain snf2, active compounds read low 0.978 | S. cerevisiae deletion strains, locus YOR316C, strain cot1, active compounds read low 1.01 | S. cerevisiae deletion strains, locus YPL051W, strain arl3, active compounds read low 1.01 | S. cerevisiae deletion strains, locus YPL055C, strain LGE1, active compounds read low 1.02 | S. cerevisiae deletion strains, locus YPL078C, strain atp4, active compounds read low 1.02 | S. cerevisiae deletion strains, locus YPL106C, strain sse1, active compounds read low 0.991 | S. cerevisiae deletion strains, locus YPL240C, strain hsp82, active compounds read low 0.995 | S. cerevisiae deletion strains, locus YPL241C, strain CIN2, active compounds read low 1.01 | S. cerevisiae deletion strains, locus YPL256C, strain CLN2, active compounds read low 0.962 | S. cerevisiae deletion strains, locus YPR119W, strain clb2, active compounds read low 1.02 | S. cerevisiae deletion strains, locus YPR141C, strain kar3, active compounds read low 1.02 | S. cerevisiae deletion strains, locus YPR163C, strain tif3, active compounds read low 1.02 | S. cerevisiae deletion strains, locus YPR167C, strain met16, active compounds read low 1.03 | S. cerevisiae deletion strains, strain wtn01, active compounds read low 1.03 | S. cerevisiae strains, strain wild type, active compounds read low 1.01
